Screening results (PubChem BioAssay)
MEKK2wt PB1 HTS: modulators of MEK5 binding to wildtype MEKK2, primary screen, biochemical, multiplex bead flow cytometry, Alexa488-MEK5. 290,000 compounds, 1.1% hits. Alexa488-MEK5 binding to MEKK2 WT; actives lie on both sides. binding response (% of control), % at 10 µM. Mitogen-activated protein kinase kinase kinase 2 (Homo sapiens), Q9Y2U5. AID 1531, 2009; in the data active = binding response below about 67% or above about 130%
MEKK3 PB1 HTS: modulators of MEKK3-MEK5 PB1 binding, primary screen, biochemical, wildtype MEKK3, multiplex bead flow cytometry, Alexa488-MEK5; Mitogen-activated protein kinase kinase kinase 3 (Homo sapiens), Q99759; bead-based flow cytometry, Alexa488-MEK5 binding to MEKK3; actives lie on both sides; 0 = blocked by unlabeled MEK5, 100 = vehicle; binding response (% of control), % at 10 µM; 290,000 compounds, 1.4% hits; AID 1529, 2009;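 active = binding response more than 3 SD above or below the average of its plate-row segment, actives on both sides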;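 also: Alexa488 bead fluorescence after subtracting the streptavidin-only scavenger bead signal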
Target sequence (Q99759 whole entry, looked up): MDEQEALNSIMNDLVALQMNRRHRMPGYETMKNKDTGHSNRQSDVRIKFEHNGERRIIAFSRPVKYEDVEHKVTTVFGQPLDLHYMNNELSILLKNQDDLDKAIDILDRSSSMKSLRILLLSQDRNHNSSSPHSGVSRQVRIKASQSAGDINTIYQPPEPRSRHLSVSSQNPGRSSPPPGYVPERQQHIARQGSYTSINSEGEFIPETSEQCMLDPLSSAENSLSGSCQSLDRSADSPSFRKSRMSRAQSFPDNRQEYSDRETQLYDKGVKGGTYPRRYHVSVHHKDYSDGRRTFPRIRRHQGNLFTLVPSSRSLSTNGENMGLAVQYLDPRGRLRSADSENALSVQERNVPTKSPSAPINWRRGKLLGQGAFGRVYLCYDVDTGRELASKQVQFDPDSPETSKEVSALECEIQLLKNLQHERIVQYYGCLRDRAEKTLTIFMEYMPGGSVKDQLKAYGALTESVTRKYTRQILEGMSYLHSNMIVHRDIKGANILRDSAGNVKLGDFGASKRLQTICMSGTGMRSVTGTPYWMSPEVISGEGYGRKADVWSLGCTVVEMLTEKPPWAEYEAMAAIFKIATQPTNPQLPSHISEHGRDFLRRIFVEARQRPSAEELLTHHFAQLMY
MEKK2mut PB1 HTS: MEK5 binding signal on mutant MEKK2 PB1, primary screen, biochemical, multiplex bead flow cytometry, Alexa488-MEK5; Alexa488-MEK5 binding to MEKK2 mutant; percent response, % at 10 µM; 290,000 compounds, 0.35% hits; in the data active = percent response above about 24%, passing the limit was not always enough
GRK2 aptamer HTS: compounds blocking aptamer binding on GRK2 – biochemical, human GRK2, bead flow cytometry, HTS, primary screen; Beta-adrenergic receptor kinase 1 (Homo sapiens), P25098; FAM-aptamer displacement from GRK2; inhibition of aptamer binding, % at 10 µM; 330,000 compounds, 0.59% hits;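 active = inhibition of aptamer binding above 40%, roughly 3 SD of noise, on plates passing a quality check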;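 also: median bead fluorescence of bound FAM aptamer so fluorescent compounds give negative values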
MEKK2wt confirm: modulators of MEK5 binding to wildtype MEKK2, confirmation, biochemical, single concentration, multiplex bead flow cytometry; shares compounds with MEKK3 PB1 HTS; binding response (% of control), % at 10 µM; AID 1892, 2009; 5,900 compounds, 2.4% hits; Alexa488-MEK5 binding to MEKK2 WT; actives lie on both sides; in the data active = binding response below about 16% or above about 210%; inactive = in between
MEKK2mut confirm: mutant MEKK2 PB1-MEK5 binding signal retest – biochemical, single concentration, multiplex bead flow cytometry, confirmation | 5,900 compounds, 2% hits | percent response, % at 10 µM | shares compounds with MEKK3 PB1 HTS | Alexa488-MEK5 binding to MEKK2 mutant; in the data active = percent response mostly above about 71%, no sharp cut-off; inactive = mostly below about 38%;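 also: higher means compound restores mutant binding toward wildtype level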
MEKK3 confirm: MEKK3 wild-type PB1 binding to MEK5, inhibitors, confirmation, biochemical, bead multiplex flow cytometry, single concentration, wildtype; shares compounds with MEKK3 PB1 HTS; Alexa488-MEK5 binding to MEKK3; hits give low values; binding response (% of control), % at 10 µM; 5,900 compounds, 1.8% hits;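 active = binding response below 72% of control, or above a set upper limit, though filed actives all read lower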;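 also: 100% = DMSO only wells and 0% = binding blocked by excess unlabeled MEK5; lower values mean stronger disruption of MEK5 binding to MEKK3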
* = called active by the depositor; [ ] = remark or other dose. A selection: hits, their analogues and other compounds. The true share with any hit is near 2.5%.

Results for N#C/C(=C\c1ccc(N2CCOCC2)o1)c1ccccc1 ?
MEKK2wt PB1 HTS: 90; MEKK3 PB1 HTS: 99; MEKK2mut PB1 HTS: 4; GRK2 aptamer HTS: 3

What do the screens show for `CNC(=O)COC(=O)/C=C/c1ccco1`?
MEKK2wt PB1 HTS: 99; MEKK3 PB1 HTS: 95; MEKK2mut PB1 HTS: -2; GRK2 aptamer HTS: 4

Results for Cn1c(=O)cc(OCCCC(=O)NCc2cccnc2)c2ccccc21 ?
MEKK2wt PB1 HTS: 51; MEKK3 PB1 HTS: 48*[inhibitor]; MEKK2mut PB1 HTS: -16; GRK2 aptamer HTS: 0; MEKK2wt confirm: 100; MEKK2mut confirm: -3; MEKK3 confirm: 99

Results for S=C(NCc1ccncc1)Nc1cccc(Cl)c1 ?
MEKK2wt PB1 HTS: 106; MEKK3 PB1 HTS: 106; MEKK2mut PB1 HTS: 5; GRK2 aptamer HTS: 2

What do the screens show for `Cc1nn(Cc2ccccc2)c2ncccc12`?
MEKK2wt PB1 HTS: 106; MEKK3 PB1 HTS: 104; MEKK2mut PB1 HTS: -1; GRK2 aptamer HTS: 0

How did N#CC1(NC(=O)CN2C(=O)NC(Cc3c[nH]c4ccccc34)C2=O)CCCCC1 (stereo not drawn) do in these assays?
GRK2 aptamer HTS: 0

How did CC(=O)Nc1nc(NC(=O)/C=C/c2ccccc2)n(-c2ccccc2)n1 do in these assays?
MEKK2wt PB1 HTS: 105; MEKK3 PB1 HTS: 140*; MEKK2mut PB1 HTS: 2; GRK2 aptamer HTS: 5; MEKK2wt confirm: 104; MEKK2mut confirm: -3; MEKK3 confirm: 104

How did COc1ccc(S(=O)(=O)Nc2ccc3c(c2)C(=O)N([C@H](C)CO)C[C@H](C)[C@@H](CN(C)S(=O)(=O)c2c(C)noc2C)O3)cc1 do in these assays?
GRK2 aptamer HTS: 3

How did COc1ccc(C2CC(c3cccs3)=NN2C(=O)CCC(=O)O)cc1 (stereo not drawn) do in these assays?
MEKK2wt PB1 HTS: 96; MEKK3 PB1 HTS: 92; MEKK2mut PB1 HTS: 1; GRK2 aptamer HTS: 1

Results for CN1CCN(CC/C=C2/c3ccccc3Sc3ccc(S(=O)(=O)N(C)C)cc32)CC1 ?
MEKK2wt PB1 HTS: 143*; MEKK3 PB1 HTS: 78; MEKK2mut PB1 HTS: 19; GRK2 aptamer HTS: 0; MEKK2wt confirm: 127; MEKK2mut confirm: 10; MEKK3 confirm: 101

What do the screens show for `CCOc1ccccc1C1C(C(=O)Nc2ccccc2OC)=C(C)Nc2nnnn21` (stereo not drawn)?
MEKK2wt PB1 HTS: 111; MEKK3 PB1 HTS: 113; MEKK2mut PB1 HTS: 26*; GRK2 aptamer HTS: 4; MEKK2wt confirm: 101; MEKK2mut confirm: 4; MEKK3 confirm: 100

What do the screens show for `CCc1ccc(NC(=O)NCC2CCN(Cc3cccc(Cl)c3)CC2)cc1`?
MEKK2wt PB1 HTS: 130; MEKK3 PB1 HTS: 107; MEKK2mut PB1 HTS: 20; GRK2 aptamer HTS: 0

Results for Cc1ccc(C2NC(=O)CCC2[N+](=O)[O-])cc1 (stereo not drawn) ?
GRK2 aptamer HTS: 2

How did Cc1cc(C)c(NC(=O)COC(=O)C2=COCCO2)c(Cl)c1 do in these assays?
GRK2 aptamer HTS: 2

Results for CCNc1nc(NCC)n2c(SCC(=O)Nc3ccc(Br)cc3F)nnc2n1 ?
GRK2 aptamer HTS: 5

How did CN1CCCC1CCNc1ccc2sc3ccccc3c(=O)c2c1 (stereo not drawn) do in these assays?
MEKK2wt PB1 HTS: 121; MEKK3 PB1 HTS: 103; MEKK2mut PB1 HTS: 4; GRK2 aptamer HTS: 0

How did CCc1nnc(NC(=O)c2ccc(COc3cccc(C)c3)o2)s1 do in these assays?
MEKK2wt PB1 HTS: 99; MEKK3 PB1 HTS: 97; MEKK2mut PB1 HTS: -6; GRK2 aptamer HTS: 1

Results for CC(C)CN1CCNC(=O)C1CC(=O)NCc1cnn(-c2cccc(F)c2)c1 (stereo not drawn) ?
MEKK2wt PB1 HTS: 138*; MEKK3 PB1 HTS: 107; MEKK2mut PB1 HTS: 36; GRK2 aptamer HTS: 0; MEKK2wt confirm: 108; MEKK2mut confirm: -28; MEKK3 confirm: 90

Results for Clc1ccc2nc(N3CCNCC3)nc(-c3ccccc3)c2c1 ?
MEKK2wt PB1 HTS: 152*; MEKK3 PB1 HTS: 103; MEKK2mut PB1 HTS: 32; GRK2 aptamer HTS: 0; MEKK2wt confirm: 108; MEKK2mut confirm: 0; MEKK3 confirm: 102

How did CCCN(CC(=O)Nc1cccc(Br)c1)CC(=O)Nc1ccc(F)c(F)c1F do in these assays?
MEKK2wt PB1 HTS: 154*; MEKK3 PB1 HTS: 101; MEKK2mut PB1 HTS: 31; GRK2 aptamer HTS: 2; MEKK2wt confirm: 103; MEKK2mut confirm: -3; MEKK3 confirm: 101

How did N#C/C(C(=O)N1CCCCC1)=C1/N=C(NC(=O)c2ccc(F)cc2)c2ccccc21 do in these assays?
MEKK2wt PB1 HTS: 93; MEKK3 PB1 HTS: 97; MEKK2mut PB1 HTS: -2; GRK2 aptamer HTS: 3

Results for CN1CCN(NC(=O)C2CC2)CC1 ?
MEKK2wt PB1 HTS: 104; MEKK3 PB1 HTS: 142*; MEKK2mut PB1 HTS: 0; GRK2 aptamer HTS: 1; MEKK2wt confirm: 106; MEKK2mut confirm: -3; MEKK3 confirm: 103

How did CS(=O)(=O)Nc1ccc(C2=NN(S(=O)(=O)c3ccccc3)C(c3cccs3)C2)cc1 (stereo not drawn) do in these assays?
MEKK3 PB1 HTS: 7.0*[inhibitor]; GRK2 aptamer HTS: 0; MEKK2wt confirm: 79; MEKK2mut confirm: -1; MEKK3 confirm: 73

Results for Oc1oc(C=Nc2ccc(F)cc2F)c2ccccc12 ?
MEKK2wt PB1 HTS: 92; MEKK3 PB1 HTS: 92; MEKK2mut PB1 HTS: -1; GRK2 aptamer HTS: 0

How did O=C(Nc1ccc(SC(F)F)cc1)C12CCC(CC1)C2 do in these assays?
MEKK2wt PB1 HTS: 104; MEKK3 PB1 HTS: 134*; MEKK2mut PB1 HTS: 0; GRK2 aptamer HTS: 0; MEKK2wt confirm: 78; MEKK2mut confirm: -13; MEKK3 confirm: 87

Results for COc1ccc(-n2nc3c(N)n[nH]c3cc2=O)cc1 ?
MEKK2wt PB1 HTS: 71; MEKK3 PB1 HTS: 67*[inhibitor]; MEKK2mut PB1 HTS: -15; GRK2 aptamer HTS: 1; MEKK2wt confirm: 70; MEKK2mut confirm: -6; MEKK3 confirm: 68*
